Measured values as given in PubChem BioAssay.
Calls of active or inactive are those of the source.

Tests used:
[1] = tested on: Plasmodium falciparum Sir2 (PF13_0152, Sir2A); assay: Plasmodium falciparum Sir2A binding compounds – biochemical, small-molecule microarray, 635 nm fluorescence, primary screen (AID 1098); settings: fluorescence 635 nm, higher = more signal;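 further: score merges spot fluorescence intensity with its signal-to-noise ratio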
[2] = probe aDKK1 binding to arrayed compounds – biochemical, biotinylated probe, 635/667 nm fluorescence, primary screen (AID 1099); settings: small-molecule microarray, higher = more signal;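 further: score merges 667nm spot fluorescence with signal to noise across triplicate slides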
[3] = probe aCHRDL2 binding to arrayed compounds – biochemical, biotinylated probe, 635/667 nm fluorescence, primary screen (AID 1100); settings: small-molecule microarray, higher = more signal
[4] = change in splice reporter luminescence, either direction, cell-based, HEK293, spliceosome inhibition project, primary screen (AID 1101); settings: HEK293 splicing luciferase reporter, 24 h, higher = more signal, called active from +8 up or from −8 down;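 further: HEK293 cells carrying a splicing-competent luciferase reporter gene; test concentration not given here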
[5] = biological target: Fibroblast growth factor 10 (Homo sapiens) (UniProt O15520); assay: compounds binding fibroblast growth factor 10 – biochemical, small-molecule microarray, 635 nm fluorescence, primary screen (AID 1102); settings: FGF10 binding, fluorescence 635 nm, higher = more signal
[6] = tested on: glycogen synthase kinase-3 (GSK3A per assay name; protocol says GSK3B); assay: compounds binding glycogen synthase kinase-3 – biochemical, small-molecule microarray, 635 nm fluorescence, GSK3A, primary screen (AID 1103); settings: fluorescence 635 nm, higher = more signal; further: the record names both GSK3A and GSK3B
[7] = biological target: Epidermal growth factor receptor (Homo sapiens) (UniProt P00533); assay: compounds binding epidermal growth factor receptor – biochemical, small-molecule microarray, 635 nm fluorescence, primary screen (AID 1104); settings: EGFR binding, higher = more signal;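 further: score merges 667 nm emission intensity with spot signal to noise over triplicate slides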
[8] = biological target: Follistatin-related protein 3 (Homo sapiens) (UniProt O95633); assay: compounds binding follistatin-related protein 3 – biochemical, small-molecule microarray, 635 nm fluorescence, primary screen (AID 1105); settings: FSTL3 binding, higher = more signal;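 further: score merges emission near 667 nm and signal to noise per printed spot across three slides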
[9] = biological target: Dickkopf-related protein 1 (Homo sapiens) (UniProt O94907); assay: small molecules binding DKK1 protein – biochemical, small-molecule microarray, 635 nm fluorescence scan, primary screen (AID 1106); settings: higher = more signal;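 further: score merges emission near 667 nm with signal to noise over three replicate slides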
[10] = tested on: Inhibin beta A chain (activin A); assay: small molecules binding activin A – biochemical, small-molecule microarray, 635 nm fluorescence scan, primary screen (AID 1107); settings: INHBA, higher = more signal;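 further: mouse activin A protein probed at 4.33 µg/mL on printed slides; score merges bound-protein fluorescence near 667 nm with spot signal-to-noise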
[11] = tested on: Human papillomavirus type 1a protein E7 (residues 44-93); assay: small molecules binding HPV E7 44-93 – biochemical, small-molecule microarray, residues 44-93, 635 nm fluorescence, primary screen (AID 1108); settings: fluorescence 635 nm, higher = more signal;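 further: E7 fragment applied at 1 µg/mL in TBST for 1 h at 4 C; score combines spot fluorescence with its signal to noise ratio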
[12] = hepatitis C replication reporter changes, two-sided – Huh7 cells, luciferase reporter, HCV replication inhibitor project, primary screen (AID 1109); settings: Huh7 HCV replicon luciferase reporter, 48 h; higher = more signal;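 further: huh7 hepatoma cells harbouring a luciferase neomycin HCV replicon reporter; luciferase luminescence as measure of HCV replicon replication; test concentration not given here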
[13] = biological target: Left-right determination factor 2 (Homo sapiens) (UniProt O00292); assay: small molecules binding LEFTY2 protein – biochemical, small-molecule microarray, 635 nm fluorescence scan, primary screen (AID 1110); settings: higher = more signal
[14] = biological target: Calmodulin-1 (Homo sapiens) (UniProt P0DP23); assay: small molecules binding calmodulin-1 with EGTA – biochemical, small-molecule microarray, Cy5-labelled CALM1, profiling panel (AID 1111); settings: Cy5-CALM1 binding fluorescence, higher = more signal;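 further: labelled calmodulin applied in Tris saline Tween buffer holding calcium plus EGTA and DTT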
[15] = biological target: Calmodulin-1 (Homo sapiens) (UniProt P0DP23); assay: small molecules binding Ca-loaded calmodulin-1 – biochemical, small-molecule microarray, Cy5-labelled CALM1, plus calcium, artefact control for SMM control-protein annotation, profiling panel (AID 1112); settings: Cy5-CALM1 binding fluorescence, higher = more signal;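 further: score merges spot fluorescence with signal to noise from triplicate slides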
[16] = probe aWnt5a binding to arrayed compounds – biochemical, biotinylated probe, 635/667 nm fluorescence, primary screen (AID 1113); settings: small-molecule microarray, higher = more signal;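 further: score merges 667 nm fluorescence intensity with signal-to-noise per printed feature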
[17] = probe aShh binding to arrayed compounds – biochemical, biotinylated probe, 635/667 nm fluorescence, primary screen (AID 1114); settings: small-molecule microarray, higher = more signal;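 further: probe is biotin-labelled aShh protein from a stem cell growth factor screen; measures binding of labelled protein to compounds printed on the slide; score merges feature fluorescence at 667 nm with signal-to-noise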
[18] = probe aNog binding to arrayed compounds – biochemical, biotinylated probe, 635/667 nm fluorescence, primary screen (AID 1115); settings: small-molecule microarray, higher = more signal;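 further: probe is biotinylated aNog protein used at 0.15 µg/mL for 1 h at 4 C; z-score combines 667 nm fluorescence of each spot with its signal to noise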
[19] = biological target: Torsin-1A-interacting protein 1 (Homo sapiens) (UniProt Q5JTV8); assay: compound microarray binding of lysate hLAP1 – cell lysate, small-molecule microarray, COS7 lysate, 635/667 nm fluorescence, primary screen (AID 1116); settings: 635 nm fluorescence, higher = more signal
[20] = biological target: Alpha-bungarotoxin (Bungarus multicinctus) (UniProt P60615); assay: compounds binding labelled alpha-BTX control protein – biochemical, small-molecule microarray, Alexa647 label, 635/667 nm fluorescence, artefact control for SMM control protein annotation, profiling panel (AID 1117); settings: alpha-BTX-A647 binding fluorescence, higher = more signal
Alpha-bungarotoxin (Bungarus multicinctus), sequence (P60615 whole entry, looked up): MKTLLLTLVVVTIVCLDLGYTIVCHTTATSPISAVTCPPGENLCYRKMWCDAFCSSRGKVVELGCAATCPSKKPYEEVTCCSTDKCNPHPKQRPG

Epidermal growth factor receptor (Homo sapiens), sequence (P00533 whole entry, looked up): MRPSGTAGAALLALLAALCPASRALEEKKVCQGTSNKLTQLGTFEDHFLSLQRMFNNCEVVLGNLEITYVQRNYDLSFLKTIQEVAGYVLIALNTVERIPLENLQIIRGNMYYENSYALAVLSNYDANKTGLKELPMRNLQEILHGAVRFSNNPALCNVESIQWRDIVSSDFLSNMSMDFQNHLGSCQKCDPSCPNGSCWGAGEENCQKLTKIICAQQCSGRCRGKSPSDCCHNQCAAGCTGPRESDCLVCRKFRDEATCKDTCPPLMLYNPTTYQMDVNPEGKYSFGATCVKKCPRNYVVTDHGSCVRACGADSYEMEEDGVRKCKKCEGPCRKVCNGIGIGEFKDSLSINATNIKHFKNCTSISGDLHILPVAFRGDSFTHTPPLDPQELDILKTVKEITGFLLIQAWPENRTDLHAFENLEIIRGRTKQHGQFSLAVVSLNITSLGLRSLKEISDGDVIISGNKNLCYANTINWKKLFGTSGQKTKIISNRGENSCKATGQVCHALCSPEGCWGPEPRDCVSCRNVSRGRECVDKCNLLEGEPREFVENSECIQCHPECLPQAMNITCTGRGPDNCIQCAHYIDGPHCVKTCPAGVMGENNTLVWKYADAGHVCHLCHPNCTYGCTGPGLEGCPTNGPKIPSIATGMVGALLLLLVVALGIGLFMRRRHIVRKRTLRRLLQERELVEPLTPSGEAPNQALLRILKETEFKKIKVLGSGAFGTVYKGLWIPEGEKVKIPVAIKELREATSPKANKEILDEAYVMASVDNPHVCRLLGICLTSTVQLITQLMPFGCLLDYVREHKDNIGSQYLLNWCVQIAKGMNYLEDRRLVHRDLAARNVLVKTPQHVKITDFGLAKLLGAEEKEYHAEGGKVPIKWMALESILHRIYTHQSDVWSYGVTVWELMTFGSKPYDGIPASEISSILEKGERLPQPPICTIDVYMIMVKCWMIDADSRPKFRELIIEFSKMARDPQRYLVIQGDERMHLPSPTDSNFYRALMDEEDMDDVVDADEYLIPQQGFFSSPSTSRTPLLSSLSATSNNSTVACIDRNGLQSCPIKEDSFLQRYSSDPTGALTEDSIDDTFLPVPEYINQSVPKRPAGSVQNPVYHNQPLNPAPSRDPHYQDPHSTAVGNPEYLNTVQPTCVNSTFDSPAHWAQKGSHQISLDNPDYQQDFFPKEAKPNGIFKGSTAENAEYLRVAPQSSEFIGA
Dickkopf-related protein 1 (Homo sapiens), sequence (O94907 whole entry, looked up): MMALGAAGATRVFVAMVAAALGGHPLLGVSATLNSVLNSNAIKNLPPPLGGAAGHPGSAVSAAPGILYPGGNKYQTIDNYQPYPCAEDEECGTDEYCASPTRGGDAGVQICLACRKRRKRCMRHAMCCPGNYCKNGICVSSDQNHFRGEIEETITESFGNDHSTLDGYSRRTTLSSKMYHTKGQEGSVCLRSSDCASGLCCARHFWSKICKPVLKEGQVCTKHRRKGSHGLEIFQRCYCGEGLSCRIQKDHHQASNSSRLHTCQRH
Torsin-1A-interacting protein 1 (Homo sapiens), sequence (Q5JTV8 whole entry, looked up): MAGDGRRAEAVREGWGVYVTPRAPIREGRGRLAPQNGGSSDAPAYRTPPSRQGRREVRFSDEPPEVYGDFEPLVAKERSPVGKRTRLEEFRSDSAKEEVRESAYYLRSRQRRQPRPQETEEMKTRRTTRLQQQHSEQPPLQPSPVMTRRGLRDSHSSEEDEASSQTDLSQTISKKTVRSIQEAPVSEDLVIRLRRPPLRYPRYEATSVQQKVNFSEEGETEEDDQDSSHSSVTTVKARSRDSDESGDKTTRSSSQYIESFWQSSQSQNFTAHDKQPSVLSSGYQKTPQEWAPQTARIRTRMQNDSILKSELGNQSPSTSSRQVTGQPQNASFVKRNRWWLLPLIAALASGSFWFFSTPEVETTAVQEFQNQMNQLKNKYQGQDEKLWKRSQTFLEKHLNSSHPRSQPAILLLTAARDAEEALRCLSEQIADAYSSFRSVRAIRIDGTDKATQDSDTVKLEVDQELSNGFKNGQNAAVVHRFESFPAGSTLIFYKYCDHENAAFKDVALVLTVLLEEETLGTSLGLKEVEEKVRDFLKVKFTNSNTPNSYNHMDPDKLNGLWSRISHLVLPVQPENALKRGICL
Fibroblast growth factor 10 (Homo sapiens), sequence (O15520 whole entry, looked up): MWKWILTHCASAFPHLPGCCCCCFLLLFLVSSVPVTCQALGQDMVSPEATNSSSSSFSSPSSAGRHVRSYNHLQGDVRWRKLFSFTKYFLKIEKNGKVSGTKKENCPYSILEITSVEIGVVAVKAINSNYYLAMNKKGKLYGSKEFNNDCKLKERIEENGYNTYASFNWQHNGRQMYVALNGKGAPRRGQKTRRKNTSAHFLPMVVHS
Left-right determination factor 2 (Homo sapiens), sequence (O00292 whole entry, looked up): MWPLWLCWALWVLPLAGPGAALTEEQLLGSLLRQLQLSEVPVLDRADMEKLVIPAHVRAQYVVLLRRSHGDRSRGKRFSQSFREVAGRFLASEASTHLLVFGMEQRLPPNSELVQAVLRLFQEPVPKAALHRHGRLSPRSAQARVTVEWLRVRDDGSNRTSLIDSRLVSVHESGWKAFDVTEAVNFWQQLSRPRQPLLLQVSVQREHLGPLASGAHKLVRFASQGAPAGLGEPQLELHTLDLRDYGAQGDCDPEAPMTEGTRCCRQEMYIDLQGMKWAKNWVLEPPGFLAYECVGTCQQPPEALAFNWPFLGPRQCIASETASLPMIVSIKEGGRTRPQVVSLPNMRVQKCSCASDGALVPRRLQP
Follistatin-related protein 3 (Homo sapiens), sequence (O95633 whole entry, looked up): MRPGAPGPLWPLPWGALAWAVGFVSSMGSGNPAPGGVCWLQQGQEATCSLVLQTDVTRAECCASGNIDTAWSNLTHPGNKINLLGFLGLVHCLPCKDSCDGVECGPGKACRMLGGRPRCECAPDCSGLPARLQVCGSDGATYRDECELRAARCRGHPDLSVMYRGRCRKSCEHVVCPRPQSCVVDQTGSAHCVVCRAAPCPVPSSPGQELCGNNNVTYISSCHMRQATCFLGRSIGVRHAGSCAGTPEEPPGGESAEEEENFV

COCCOC(=O)N1C(=O)[C@@]2(c3cc(C#Cc4ccc(OC)cc4)ccc31)[C@H](c1ccccc1OCCO)N1[C@H](c3ccccc3)[C@H](c3ccccc3)OC(=O)[C@H]1[C@@H]2C(=O)NC[C@H](O)c1ccccc1
composite z-score [1]: 1.23 | composite z-score [2]: 0.201 | composite z-score [3]: 0.145 | z-score [4]: -0.352 (inactive) | composite z-score [5]: 1.14 | composite z-score [6]: 0.748 | composite z-score [7]: 0.544 | composite z-score [8]: 1.43 | composite z-score [9]: 0.696 | composite z-score [10]: 0.53 | composite z-score [11]: 1.44 | z-score [12]: -2.03 | composite z-score [13]: 0.46 | composite z-score [14]: 1.03 | composite z-score [15]: 0.427 | composite z-score [16]: -0.0445 | composite z-score [17]: 0.0469 | composite z-score [18]: 0.407 | composite z-score [19]: 0.819 | composite z-score [20]: 1.86

CCCC=C(CCC)[C@@H](NC(=O)c1cccs1)c1ccc(C(F)(F)F)cc1
composite z-score [1]: 0.119 | composite z-score [2]: 0.607 | composite z-score [3]: 0.406 | z-score [4]: -2.16 (inactive) | composite z-score [5]: 0.36 | composite z-score [6]: 1.25 | composite z-score [7]: 0.569 | composite z-score [8]: 0.857 | composite z-score [9]: -0.568 | composite z-score [10]: 0.454 | composite z-score [11]: 1.17 | z-score [12]: -0.668 | composite z-score [13]: 1.16 | composite z-score [14]: 1.48 | composite z-score [15]: 0.522 | composite z-score [16]: 0.0546 | composite z-score [17]: 0.336 | composite z-score [18]: 1.15 | composite z-score [19]: 1.27 | composite z-score [20]: 0.734

C=CC[C@]1(C(=O)NCc2ccccc2)N=C(c2ccc(OCCCO)cc2)O[C@H]1c1ccccc1N=[N+]=[N-]
composite z-score [1]: 1.33 | composite z-score [2]: -0.0281 | composite z-score [3]: 1.11 | z-score [4]: -0.457 (inactive) | composite z-score [5]: 0.819 | composite z-score [6]: 0.849 | composite z-score [7]: 0.174 | composite z-score [8]: 0.637 | composite z-score [9]: -0.284 | composite z-score [10]: 1.29 | composite z-score [11]: 1.44 | z-score [12]: -0.368 | composite z-score [13]: 0.201 | composite z-score [14]: 1.96 | composite z-score [15]: 0.901 | composite z-score [16]: 0.0108 | composite z-score [17]: 0.0875 | composite z-score [18]: -0.572 | composite z-score [19]: 1.44 | composite z-score [20]: 1.65

O=C1C2C=CC(C(O)CCc3ccccc3)N(Nc3ccccc3F)C2C(=O)N1c1ccccc1 (stereo not given)
composite z-score [1]: 1.17 | composite z-score [2]: 0.909 | composite z-score [3]: 1.09 | z-score [4]: -0.0383 (inactive) | composite z-score [5]: 1.25 | composite z-score [6]: 1.31 | composite z-score [7]: 0.359 | composite z-score [8]: 1.31 | composite z-score [9]: -0.242 | composite z-score [10]: 1.04 | composite z-score [11]: 1.29 | z-score [12]: -0.83 | composite z-score [13]: -0.208 | composite z-score [14]: 0.611 | composite z-score [15]: 0.11 | composite z-score [16]: 0.229 | composite z-score [17]: 0.13 | composite z-score [18]: 1.03 | composite z-score [19]: 1 | composite z-score [20]: 0.324

CC(C)(C)OC(=O)CC[C@]1(C(=O)N2CCOCC2)N=C(c2ccc(OCCCO)cc2)O[C@H]1c1ccccc1N=[N+]=[N-]
composite z-score [1]: 1.5 | composite z-score [2]: 0.653 | composite z-score [3]: 0.854 | z-score [4]: -0.921 (inactive) | composite z-score [5]: 1.18 | composite z-score [6]: 1.2 | composite z-score [7]: -0.0405 | composite z-score [8]: 0.0265 | composite z-score [9]: 0.283 | composite z-score [10]: 0.936 | composite z-score [11]: 1.05 | z-score [12]: 2.2 | composite z-score [13]: 0.119 | composite z-score [14]: 0.981 | composite z-score [15]: 0.0644 | composite z-score [16]: -0.0125 | composite z-score [17]: 0.308 | composite z-score [18]: 1.37 | composite z-score [19]: 2.43 | composite z-score [20]: 1.23

C[N+](C)(C)CCCCNC(=O)[C@H]1C[C@H]2C(=O)N3CCC[C@H]3C(=O)N2[C@H]1c1cccc(OCCO)c1
composite z-score [1]: 0.501 | composite z-score [2]: 0.0086 | composite z-score [3]: 0.314 | z-score [4]: 0.717 (inactive) | composite z-score [5]: 0.489 | composite z-score [6]: -0.415 | composite z-score [7]: -0.142 | composite z-score [8]: 1.14 | composite z-score [9]: 1.32 | composite z-score [10]: 1.08 | composite z-score [11]: -1.09 | z-score [12]: -0.884 | composite z-score [13]: 0.766 | composite z-score [14]: -0.858 | composite z-score [15]: 1.03 | composite z-score [16]: -0.0721 | composite z-score [17]: 0.0141 | composite z-score [18]: 0.0043 | composite z-score [19]: 0.854 | composite z-score [20]: -0.912

C=C[C@H](CO[Si](CC)(CC)CC)N(Cc1ccc(OC(C)=O)c(OC)c1)S(=O)(=O)c1ccc(Br)cc1
composite z-score [1]: 0.609 | composite z-score [2]: 0.964 | composite z-score [3]: 0.471 | z-score [4]: -0.0534 (inactive) | composite z-score [5]: 0.365 | composite z-score [6]: 0.443 | composite z-score [7]: 0.275 | composite z-score [8]: 0.465 | composite z-score [9]: 0.0558 | composite z-score [10]: 1.1 | composite z-score [11]: 1.15 | z-score [12]: -3.27 | composite z-score [13]: 0.537 | composite z-score [14]: 1.41 | composite z-score [15]: 0.67 | composite z-score [16]: 0.101 | composite z-score [17]: -0.057 | composite z-score [18]: 0.0481 | composite z-score [19]: 1.12 | composite z-score [20]: 1.23

O=C1NC(=O)C2C1C=CC(C(O)c1cccs1)N2Nc1ccc(Cl)cc1Cl (stereo not given)
composite z-score [1]: 1 | composite z-score [2]: 0.82 | composite z-score [3]: 1.03 | z-score [4]: 0.569 (inactive) | composite z-score [5]: 0.438 | composite z-score [6]: -1.21 | composite z-score [7]: -0.893 | composite z-score [8]: -0.375 | composite z-score [9]: -0.456 | composite z-score [10]: 1.03 | composite z-score [11]: -1.16 | z-score [12]: -0.153 | composite z-score [13]: -0.824 | composite z-score [14]: 0.0484 | composite z-score [15]: 0.243 | composite z-score [16]: -0.212 | composite z-score [17]: 0.0278 | composite z-score [18]: -0.774 | composite z-score [19]: 1.89 | composite z-score [20]: -0.779
